Assay outcomes deposited in PubChem BioAssay by National Center for Advancing Translational Sciences (NCATS).
Shown are actives, neighbours in structure and some others; about 21% of the full set was active somewhere.
Pf growth 96h: inhibits malaria parasite growth, 96 h | P. falciparum luciferase reporter growth, 96 h | Potency, µM (doses to about 28.7 µM), for inactives: at the highest dose activity change, negative = inhibition, actives largely listed as inhibitors | hit rate 6.9% among 320,000 | AID 504834; active = well fitted inhibition curve with a large enough effect; inconclusive = small, poorly fitted or top-dose-only effect, or another doubt; inactive = no such curve, though single readings can be large or run the other way; also: potency is read from the fitted curve at half-maximal effect; % is scaled to controls: 0 for no effect and ±100 for the full control effect
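Infected RBCs, 2% Hct / 0.05% parasitemia final; luciferase-reporter P. falciparum; cpd 96 h, 37 C, 5% CO2; luciferase detection reagent; luminescence.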
Pf growth 48h: P. falciparum growth inhibition at 48 hours (one generation) | P. falciparum luciferase growth in erythrocytes, 48 h | Potency, µM (titrated, usually from 28.7 µM), inactives show at the top dose activity change, negative = inhibition, hits mostly inhibitors | hit rate 5.9% among 310,000 | AID 504832; active = well fitted inhibition curve with a large enough effect; inconclusive = small, poorly fitted or top-dose-only effect, or another doubt; inactive = no such curve, though single readings can be large or run the other way; also: potency is read from the fitted curve at half-maximal effect; % is scaled to controls: 0 for no effect and ±100 for the full control effect
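Firefly luciferase activity from engineered P. falciparum reports growth; inhibitors lower the luminescent signal. Cultures contained 2% hematocrit erythrocytes at 0.1% final parasitemia.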
SARS PLP yeast: inhibitors of SARS-CoV papain-like protease in yeast | S. cerevisiae expressing SARS-CoV PLpro, growth rescue | Potency, µM (series often up to 32.9 µM), for the others: at the top dose activity, positive = growth rescue, most hits filed as activators | hit rate 0.19% among 330,000; also: potency is read from the fitted curve at half-maximal effect; 0% is about no effect; nearly all actives have a fitted effect of over 55% in size
NS1 inh: inhibitors of influenza NS1 protein function; Potency, µM (highest dose often 46.1 µM), without a hit: at the highest dose activity, positive = more growth; hit rate 0.4% among 270,000; also: potency is read from the fitted curve at half-maximal effect; actives are rising curves; nearly all actives have a fitted effect of over 50% in size
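S. cerevisiae expressing influenza A NS1, grown in glucose, washed, then diluted 1:100 into pH 6.0 -URA galactose medium with 23 nl compound. Growth recovery read as OD600; NS1-free strain serves as control.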
Cycloheximide cs: affects cycloheximide protein synthesis inhibition readout, counter-screen; hit rate 12% among 300,000; max response, %; cell reporter, cycloheximide protein synthesis inhibition counterscreen; in the data active = max response mostly above about 13%, no sharp cut-off; inactive = mostly below about 14%; also: read at 38.3 µM for the half of the compounds with a filed dose; 0% is about no effect
Shiga toxin inh: inhibitors of Shiga toxin in Vero cells. Vero cells, Shiga toxin protein synthesis inhibition reporter. inhibition, % at 38.7 µM. hit rate 9.2% among 290,000. AID 2315; in the data active = inhibition mostly above about 28%, no sharp cut-off; inactive = mostly below about 43%; also: 0% is about no effect
* = called active by the depositor; ? = inconclusive; · = no result given; [ ] = another dose, or the depositor's remark. Unless noted, calls follow the shape of the full dose curve.

SMILES	Pf growth 96h	Pf growth 48h	SARS PLP yeast	NS1 inh	Cycloheximide cs	Shiga toxin inh
N#CCCCn1c(-c2ccccc2)noc1=O	3.7µM*	7%	-1%	0%	-4	-7
CCOC(=O)C1(Cc2ccc(OC)cc2)CCN(C(=O)CN2CCCCC2=O)CC1	44%	26%	-1%	-2%	17*	26*
O=C(CS(=O)(=O)Cc1ccccc1)N1CCc2ccccc2C1	13%	5%	-5%	-11%	16*	40
COc1ccc(CCNC(=O)C(=O)NCC2OCCCN2S(=O)(=O)c2cc(C)ccc2C)cc1 (stereo not drawn)	13µM*	?	-3%	7%	-1	-8
CC12COC3(C(=O)Nc4ccccc4)CC1CCC32C (stereo not drawn)	20%	45%	-1%	-5%	8	13
Cc1nc(C)c(C(=O)OCC(=O)Nc2cccc(C)c2C)s1	98%	31%	14%	·	·	·
CCN1CCc2c(sc(N)c2C#N)C1	·	?	6%	1%	-1	-3
O=S1(=O)CCOCCCN1Cc1ccc(Cl)cc1	-2%	-8%	1%	-4%	-2	5
CCOC(=O)c1ccc(NC(c2ccc(N(C)C)cc2)P(=O)(OC(C)C)OC(C)C)cc1 (stereo not drawn)	23%	13µM*	-4%	-13%	20	2
CCOC(=O)C1=C(CSc2nc(C)ccc2C#N)OC(N)=C(C#N)C1c1cccc(OC)c1OC (stereo not drawn)	6.6µM*	55%	-21%	-146%	13	9
COc1ccc(/C=N/N2CCN(Cc3ccccc3)CC2)cc1	74%	16%	7%	-5%	2	4
O=C(NCCc1ccc(Cl)cc1Cl)c1cccnc1	-2%	56%	-5%	-25%	9	13
Cc1ccc(NC(=O)CSc2ccccc2NC(=O)c2ccccc2)cc1Cl	84%	22%	-10%	3%	34*	18
Cc1ccc(-n2c(O)c(C=Nc3ccccc3N)c(=O)[nH]c2=O)cc1C	47%[5.75 µM]	124%	-3%	-4%	46*	67*
CC(C)OC(=O)c1cc(C(=O)c2cc(F)ccc2O)coc1=N	?	·	15%	-8%	6	20
O=C(Oc1ccc(C(=S)N2CCOCC2)cc1)c1ccccc1	?	-7%	-3%	·	15	-2
CC1CCN(C(=O)c2ccccc2NS(=O)(=O)c2ccccc2)CC1	?	15%	-1%	19%	8	9
COc1cc(CNC(C)C)c(Br)cc1OC1CCCC1	0%	-17%	-2%	1%	-2	-12
O=C(COc1ccc(Br)cc1)N/N=C1/SCC(=O)N1Cc1ccccc1	-4%	-9%	-3%	-3%	-5	-7
COc1ccc(CNC(=O)C23CN(Cc4ccccc4)CC2C(c2ccc([N+](=O)[O-])cc2)=NO3)cc1 (stereo not drawn)	13µM*	6.6µM*	-4%	5%	-3	-8
O=C(COc1ccccc1)Nc1ccccc1N1CCN(c2ccc(F)cc2)CC1	-21%	-3%	-3%	-4%	2	3
CC(=O)Nc1ccc(OC(=O)c2ccccc2N)cc1	1%	6%	-10%	2%	19*	-53
COc1ccc(CNC(=O)C2CC(c3ccccc3[N+](=O)[O-])=NO2)cc1 (stereo not drawn)	36%	5%	?	10%	29*	65*
Cc1cccc(NC(=O)CSc2nnc(CNC(=O)c3ccc(S(=O)(=O)N(C)C)cc3)n2-c2ccc(F)cc2)c1	?	-14%	-6%	-15%	-2	-8
N#Cc1cnn2c3c(cnc12)C(=O)N1CCc2ccccc2C1C3 (stereo not drawn)	8%	0%	-6%	·	-4	-4
SMILES	Pf growth 96h	Pf growth 48h	SARS PLP yeast	NS1 inh	Cycloheximide cs	Shiga toxin inh
COc1ccc(CN(C)C(=O)/C=C/c2ccc(S(=O)(=O)N3CCCCCC3)cc2)cc1	13µM*	9.3µM*	0%	·	·	·
CCOC(=O)c1cnc2oc3ccccc3n2c1=O	40%	2%	·	17%	58*	·
O=C(Nc1ccc(Br)cc1Cl)Nn1cnnc1	-24%	-3%	4%	5%	-3	-16
CC(=O)c1ccc(NC(=O)CSc2nnc(NC(=O)CN3CCOCC3)s2)cc1	45%	17%	0%	-2%	18	62*
O=C(COC(=O)c1ccccc1Cc1ccccc1)Nc1ccc(SC(F)F)cc1	?	?	-12%	-33%	54*	129*
COc1cc(-c2ccc(-[n+]3nc(-c4ccccc4)nn3-c3ccc([N+](=O)[O-])cc3)c(OC)c2)ccc1-[n+]1nc(-c2ccccc2)nn1-c1ccc([N+](=O)[O-])cc1	6.7µM*	5.4µM*	·	·	·	·
c1ccc(CNc2c3c(nc4ncnn24)CCC3)cc1	30%	0%	1%	-5%	-8	-6
O=[N+]([O-])c1ccc(N2CCCCC2)cc1	27%	34%	1%	5%	27*	45
CC(=O)N1N=C(c2cccs2)CC1c1cc2cc(C)ccc2nc1Cl (stereo not drawn)	3%	13%	0%	5%	-1	33
CCC1C(=O)CC2CCN3C(=O)CCC1C23 (stereo not drawn)	·	·	·	·	-5	14
Cn1ccc(O)c(C#N)c1=O	?	8%	0%	3%	-1	9
O=C(NCc1ccncc1)Nc1ccc(F)cc1	·	17%	-2%	4%	7	-4
Cc1nc2cc(NC(=O)c3ccc(Cl)cc3)ccc2n1C	?	164%	5%	?	26*	·
COCCCN(C(=O)CCOc1ccccc1C)c1c(N)n(Cc2ccccc2)c(=O)[nH]c1=O	?	13µM*	3%	·	·	·
Cc1ccc(N2C(=O)N(CC(=O)Nc3ccccc3C)C(=O)C2C)cc1 (stereo not drawn)	-15%	11%	-6%	0%	20*	18*
Cc1ccc(S(=O)(=O)/C(C#N)=C/c2c(N3CC(C)OC(C)C3)nc3c(C)cccn3c2=O)cc1 (stereo not drawn)	·	?	-17%	15%	7	1
O=C(COC(=O)c1ccccc1Nc1ccccc1)NCc1ccco1	?	·	10%	-13%	16*	26
